Experimental data taken from PubChem BioAssay (NCATS).
Inconclusive results are not listed. A call without a number means that no potency is given here. Unmarked numbers belong to inactive results. The source made the active and inactive calls. Calls follow the shape of the dose curve; as a rule, active = well fitted inhibition curve with a large enough effect; inconclusive = small, poorly fitted or top-dose-only effect; inactive = flat fitted curve, though single readings scatter.

Columns and labels:
CRL-7250 = normal cell line; experiment: Cytotoxic Profiling of Annotated Libraries Using Quantitative High-Throughput Screening (AID 1296008); details: Five cell lines viability, CellTiter-Glo ATP luminescence, 48-72 h; max response: stronger effect = lower value; also: potency is read from the fitted curve at half-maximal effect
Method in brief: (§1)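 Compounds were pin-transferred onto cells and incubated 48 or 72 hr at 37 degree Celsius, 95% humidity. CellTiter-Glo was added, plates sat 10 min at room temperature, then ATP-coupled luminescence was imaged as the viability read-out.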

HEK293 = experiment: as above; details: Five cell lines viability, CellTiter-Glo ATP luminescence, 48-72 h; max response: stronger effect = lower value
Method in brief: as §1

HaCat [1] = experiment: as above; details: Five cell lines viability, CellTiter-Glo ATP luminescence, 48-72 h; max response: stronger effect = lower value
Method in brief: as §1

KB-3-1 = experiment: as above; details: Five cell lines viability, CellTiter-Glo ATP luminescence, 48-72 h; max response: stronger effect = lower value
Method in brief: as §1

NIH3T3 = experiment: as above; details: Five cell lines viability, CellTiter-Glo ATP luminescence, 48-72 h; max response: stronger effect = lower value
Method in brief: as §1

JCK = experiment: qHTS profiling for inhibitors of Plasmodium falciparum proliferation (AID 504749); also: potency is read from the fitted curve at half-maximal effect; details: P. falciparum in erythrocytes, SYBR Green DNA, 72 h; series mostly up to 28.7 µM
Method in brief: (§2)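 P. falciparum-infected erythrocytes (0.3% parasitemia, 2.5% hematocrit final) were exposed to compounds for 72 h at 37 C in 5% CO2, then lysed with SYBR Green buffer overnight at room temperature; parasite DNA fluorescence was normalized to artemisinin and DMSO controls.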

N140 = experiment: as above; details: P. falciparum in erythrocytes, SYBR Green DNA, 72 h; series mostly up to 28.7 µM
Method in brief: as §2

P93_24 = experiment: as above; details: P. falciparum in erythrocytes, SYBR Green DNA, 72 h; series mostly up to 28.7 µM
Method in brief: as §2

P94_40 = experiment: as above; details: P. falciparum in erythrocytes, SYBR Green DNA, 72 h; series mostly up to 28.7 µM
Method in brief: as §2

PAD = experiment: as above; details: P. falciparum in erythrocytes, SYBR Green DNA, 72 h; series mostly up to 28.7 µM
Method in brief: as §2

PC15 = experiment: as above; details: P. falciparum in erythrocytes, SYBR Green DNA, 72 h; series mostly up to 28.7 µM
Method in brief: as §2

PC26 = experiment: as above; details: P. falciparum in erythrocytes, SYBR Green DNA, 72 h; series mostly up to 28.7 µM
Method in brief: as §2

PC49 = experiment: as above; details: P. falciparum in erythrocytes, SYBR Green DNA, 72 h; series mostly up to 28.7 µM
Method in brief: as §2

SC27B = experiment: as above; details: P. falciparum in erythrocytes, SYBR Green DNA, 72 h; series mostly up to 28.7 µM
Method in brief: as §2

TAB109 = experiment: as above; details: P. falciparum in erythrocytes, SYBR Green DNA, 72 h; series mostly up to 28.7 µM
Method in brief: as §2

TAB113 = experiment: as above; details: P. falciparum in erythrocytes, SYBR Green DNA, 72 h; series mostly up to 28.7 µM
Method in brief: as §2

TAB165 = experiment: as above; details: P. falciparum in erythrocytes, SYBR Green DNA, 72 h; series mostly up to 28.7 µM
Method in brief: as §2

HACAT [2] = experiment: qHTS assay to identify novel small-molecules to repurpose for Merkel cell carcinoma treatment (AID 1296009); details: MCC and control cell lines, CellTiter-Glo viability, 72 h; at 44.8 µM (top of the series) unless noted
Method in brief: (§3)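 Cells exposed to NPC (8-point) and MIPE (11-point) compound dilutions for 72 hr at 37 degree celsius; viability read by CellTiter-Glo luminescence, normalized to no-cell and DMSO in-plate controls.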

W2 = experiment: qHTS profiling for inhibitors of Plasmodium falciparum proliferation (AID 504749); also: potency is read from the fitted curve at half-maximal effect; details: P. falciparum in erythrocytes, SYBR Green DNA, 72 h; series mostly up to 28.7 µM
Method in brief: as §2

HEK293T = experiment: qHTS assay to identify novel small-molecules to repurpose for Merkel cell carcinoma treatment (AID 1296009); details: MCC and control cell lines, CellTiter-Glo viability, 72 h; at 44.8 µM (top of the series) unless noted
Method in brief: as §3
Also: nearly all actives have a fitted effect of over 60% in size.

Molecule `Cc1ccc(/C(=C\CN2CCCC2)c2ccccn2)cc1` has a max response (CRL-7250) of 0.263%, a max response (HEK293) of -16.2% and a max response (HaCat [1]) of -3.07%. The max response (KB-3-1) was 18.1% and the max response (NIH3T3) was 1.95%.
With `CCCOc1ccccc1-c1nc2n[nH]nc2c(=O)[nH]1` the Potency (JCK) was “inactive”, the Potency (N140) was “inactive” and the Potency (P93_24) was “inactive”. The Potency (P94_40) was “inactive”, the Potency (PAD) was “inactive” and the Potency (PC15) was “inactive”. For the same molecule, the Potency (PC26) was “inactive”, the Potency (PC49) was “inactive” and the Potency (SC27B) was “inactive”. The Potency (TAB109) was “inactive”, the Potency (TAB113) was “inactive” and the Potency (TAB165) was “inactive”. The max response (CRL-7250) was -0.525%, the max response (HEK293) was 2.92% and the outcome (HaCat [1]) was “inactive”. For the same molecule, the max response (KB-3-1) was -27%, the max response (NIH3T3) was -1.31% and the outcome (HACAT [2]) was “inactive”.
For `CCN1CCC[C@H]1CNC(=O)c1c(O)c(Cl)cc(Cl)c1OC`, the Potency (JCK) was “inactive”, the Potency (N140) was “inactive” and the Potency (P93_24) was “inactive”. For the same molecule, the Potency (P94_40) was “inactive”, the Potency (PAD) was “inactive” and the Potency (PC15) was “inactive”. For the same molecule, the Potency (PC26) was “inactive”, the Potency (PC49) was “inactive” and the Potency (SC27B) was “inactive”. For the same molecule, the Potency (TAB109) was “inactive”, the Potency (TAB113) was “inactive” and the Potency (TAB165) was “inactive”. The Potency (W2) was “inactive”, the outcome (CRL-7250) was “inactive” and the outcome (HEK293) was “inactive”. For the same molecule, the outcome (HaCat [1]) was “inactive”, the max response (KB-3-1) was -13.7% and the max response (NIH3T3) was 1.49%. For the same molecule, the outcome (HACAT [2]) was “inactive” and the outcome (HEK293T) was “inactive”.
For `CN(C)C/C=C(/c1ccc(Br)cc1)c1cccnc1`, the Potency (JCK) was “inactive”, the Potency (N140) was “inactive” and the Potency (PC15) was “inactive”. For the same molecule, the Potency (PC26) was “inactive”, the Potency (PC49) was “inactive” and the Potency (SC27B) was “inactive”. For the same molecule, the Potency (TAB113) was “inactive”, the Potency (W2) was 8.49 µM (active) and the outcome (CRL-7250) was “inactive”. For the same molecule, the max response (HEK293) was -10.5%, the outcome (HaCat [1]) was “inactive” and the max response (KB-3-1) was -12.9%. For the same molecule, the outcome (NIH3T3) was “inactive” and the outcome (HACAT [2]) was “inactive”.
In the case of `CCN1CCc2nc(N)oc2CC1`, the Potency (JCK) is reported as “inactive”, the Potency (N140) is reported as “inactive” and the Potency (P93_24) is reported as “inactive”. The Potency (P94_40) was “inactive”, the Potency (PAD) was “inactive” and the Potency (PC15) was “inactive”. The Potency (PC26) was “inactive”, the Potency (PC49) was “inactive” and the Potency (SC27B) was “inactive”. For the same molecule, the Potency (TAB109) was “inactive”, the Potency (TAB113) was “inactive” and the Potency (TAB165) was “inactive”. For the same molecule, the Potency (W2) was “inactive”, the max response (CRL-7250) was 2.68% and the outcome (HEK293) was “inactive”. For the same molecule, the outcome (HaCat [1]) was “inactive”, the max response (KB-3-1) was 2.16% and the max response (NIH3T3) was -2.66%. For the same molecule, the outcome (HACAT [2]) was “inactive” and the outcome (HEK293T) was “inactive”.
In the case of `C(=C\c1ccccc1)/CN1CCN(C(c2ccccc2)c2ccccc2)CC1`, the outcome (CRL-7250) is reported as “inactive”, the Potency (HEK293) is reported as 15 µM (active) and the max response (HaCat [1]) is reported as -6.19%. It also gave a max response (KB-3-1) of 4.11% and a max response (NIH3T3) of -6.19%.
With `CN1C(=O)CC[C@H]1c1cccnc1` the max response (CRL-7250) was -11.6%, the max response (HEK293) was -8.79% and the outcome (HaCat [1]) was “inactive”. For the same molecule, the max response (KB-3-1) was 0.0726%, the max response (NIH3T3) was -5.17% and the outcome (HACAT [2]) was “inactive”.
`CN(C)C(=O)Oc1cccc([N+](C)(C)C)c1` was tested, and the Potency (JCK) was “inactive”, the Potency (N140) was “inactive” and the Potency (P93_24) was “inactive”. For the same molecule, the Potency (P94_40) was “inactive”, the Potency (PAD) was “inactive” and the Potency (PC15) was “inactive”. The Potency (PC26) was “inactive”, the Potency (PC49) was “inactive” and the Potency (SC27B) was “inactive”. The Potency (TAB109) was “inactive”, the Potency (TAB113) was “inactive” and the Potency (TAB165) was “inactive”. The Potency (W2) was “inactive”, the outcome (CRL-7250) was “inactive” and the outcome (HEK293) was “inactive”. For the same molecule, the outcome (HaCat [1]) was “inactive”, the max response (KB-3-1) was 3.68% and the max response (NIH3T3) was 1.77%. For the same molecule, the outcome (HACAT [2]) was “inactive” and the outcome (HEK293T) was “inactive”.
